According to PubChem BioAssay (NCI):
Compounds without any hit were thinned out: in the full panel of roughly 83,000, 20% have a hit.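 Single-concentration screen, 48 h exposure, 96-well plates. Endpoint: percent growth. Below 10 = active.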 Unmarked numbers belong to inactive results. Activity calls are given as the source filed them.

Legend:
Test in all cases: NCI-60 one-dose screen, 48 h (100 = growth as untreated, 0 = no growth, -100 = all killed)
Settings in all cases: 10 µM unless noted
SR leukemia = test system: SR leukemia
RPMI-8226 leukemia = test system: RPMI-8226 leukemia
OVCAR-8 ovarian = test system: OVCAR-8 ovarian
OVCAR-5 ovarian = test system: OVCAR-5 ovarian
OVCAR-4 ovarian = test system: OVCAR-4 ovarian
SK-OV-3 ovarian = test system: SK-OV-3 ovarian
IGROV1 ovarian = test system: IGROV1 ovarian
OVCAR-3 ovarian = test system: OVCAR-3 ovarian
HS 578T breast = test system: HS 578T breast
NCI/ADR-RES ovarian = test system: NCI/ADR-RES ovarian
T-47D breast = test system: T-47D breast
BT-549 breast = test system: BT-549 breast
MDA-MB-435 melanoma = test system: MDA-MB-435 melanoma
SW-620 colon = test system: SW-620 colon
MCF7 breast = test system: MCF7 breast
HCT-116 colon = test system: HCT-116 colon
HCC-2998 colon = test system: HCC-2998 colon
KM12 colon = test system: KM12 colon

SMILES | growth (SR leukemia) | growth (RPMI-8226 leukemia) | growth (OVCAR-8 ovarian) [%] | growth (OVCAR-5 ovarian) [%] | growth (OVCAR-4 ovarian) | growth (SK-OV-3 ovarian) | growth (IGROV1 ovarian) | growth (OVCAR-3 ovarian) | growth (HS 578T breast) | growth (NCI/ADR-RES ovarian) [%] | growth (T-47D breast) | growth (BT-549 breast) [%] | growth (MDA-MB-435 melanoma) | growth (SW-620 colon) | growth (MCF7 breast) | growth (HCT-116 colon) | growth (HCC-2998 colon) | growth (KM12 colon)
O=C1Nc2c(ccc(Cl)c2Cl)/C1=C/c1cc(Br)c(O)c(Br)c1 | 39.3% | 14.8% | 51.4 | 87.1 | 64.9% | 63% | 47% | 27.3% | 43.5% | 32.4 | 54.8% | 29.2 | -29.4% (active) | 36.1% | 52.8% | 58.4% | 68.7% | 32.5%
O=C1c2ccccc2-c2nccc3cc(Cl)nc1c23 | -27.8% (active) | 4.08% (active) | 51.1 | 96.5 | -96.4% (active) | 97.5% | 0.315% (active) | -87.3% (active) | -7.62% (active) | 69 | -52.5% (active) | 58.5 | -73.7% (active) | -54% (active) | -59.5% (active) | -91% (active) | 101% | 25.7%
CC(=O)OCC1OC(OC2=C(CC=C(Cl)Cl)C(=O)c3ccccc3C2=O)C(OC(C)=O)C(OC(C)=O)C1OC(C)=O (centres undefined) | -3.56% (active) | 9.85% (active) | 18 | 105 | -34.4% (active) | 96% | 83.4% | 46.4% | 96.9% | 93.1 | -18.2% (active) | 71.2 | 89.9% | 22.9% | 19.9% | 31.6% | 102% | 82.2%
CCCCOc1ccc(NC(=O)n2nc(NC(C)=O)c3cc(NC(C)=O)ccc32)cc1 | 88.4% | 76.9% | 92.5 | 114 | 106% | 117% | 95.3% | 98% | 103% | 105 | 83.2% | 81 | 92.3% | 121% | 91.9% | 88.8% | 101% | 111%
CCCCNP1(NCCCC)=NP(NCCCC)(NCCCC)=NP(NCCCC)(NCCCC)=NP(NCCCC)(NCCCC)=N1 | -51.8% (active) | -41.7% (active) | 16.7 | 16.7 | 16.9% | 7.65% (active) | 30.7% | -48.7% (active) | -7.98% (active) | 97.2 | -5.86% (active) | 45.4 | 6.7% (active) | 6.12% (active) | -7.14% (active) | 0.711% (active) | -24.9% (active) | -24.7% (active)
CCCCCCCCOC(=O)CC[C@@H](C)[C@H]1CC[C@H]2[C@@H]3[C@H](OC(=O)CCN)C[C@@H]4C[C@H](OC(=O)CCN)CC[C@]4(C)[C@H]3C[C@H](OC(=O)CCN)[C@]12C | -12.9% (active) | 77.8% | 69.5 | 92.1 | 75.7% | 90.9% | 77.2% | 108% | 79.5% | 101 | 88.8% | 124 | 74.1% | 20% | 10.8% | 49.3% | 84.2% | 77.8%
O=C1Nc2ccccc2C12CC(c1ccc(Cl)cc1)=NN2 (centres undefined) | 86.2% | 77.8% | 95.2 | 95.8 | 98.6% | 107% | 101% | 116% | 107% | 108 | 91.1% | 98.5 | 98.8% | 106% | 91.4% | 95.3% | 108% | 110%
NS(=O)(=O)c1ccc(Nc2nc3n[nH]c(Nc4ccccc4)c3c(=O)[nH]2)cc1 | 94.1% | 107% | 100 | 111 | 105% | 84.4% | 102% | 106% | 103% | 99.7 | 87.3% | 99.1 | 103% | 104% | 98.5% | 112% | 112% | 100%
